# Laboratory results reported in PubChem BioAssay.
# Test: MRP1 drug-resistance reversers in H69AR cells – cell-based, doxorubicin co-treatment, pilot screen (AID 601)
# Settings: H69AR cells + 2 uM doxorubicin, CellTiter-Glo, 72 h; measured here: viability with 2 uM doxorubicin; at 10 µM; stronger effect = lower value
row,SMILES,viability [%]
1,CCN(CC)CCN1C(=O)C(O)=C(C(=O)c2cccs2)C1c1ccc(C)o1 (stereo unspecified),93.6
2,Cc1ccc(CCSCC(=O)O)cn1,98.3
3,Cn1c(=O)c2c(nc(-n3ccnc3)n2C)n(C)c1=O,92.7
4,COc1ccc(C2C(C#N)=C(N)Oc3cc4c(cc32)OCO4)cc1 (stereo unspecified),82.2
5,CCCc1cc(=O)[nH]c(/N=C(\N)Nc2ccccc2)n1,96.3
6,CCCCCn1c(CN(C)Cc2ccccc2)nc2c1c(=O)n(C)c(=O)n2C,68.3
7,Cc1cccc(OCC(=O)Nc2ccccc2N2CCN(C(=O)C(C)C)CC2)c1C,86
8,CCNc1oc(COc2cccc(C)c2)nc1C#N,77.1
9,C=C(C)COc1ccc(-c2n[nH]c(C)c2-c2ccccc2)c(O)c1,13.2
10,C=CCn1c(SCc2cc(=O)n3ccsc3n2)nnc1C1CCCCC1,79.1
11,Cc1nnc(NC2CCCCC2)[nH]c1=O,80.3
12,CCc1cc(-c2[nH]ncc2-c2ccc3c(c2)OCO3)c(O)cc1O,37.5
13,CCn1nnc(NC(=O)c2ccccc2Br)n1,89.4
14,O=S(=O)(c1ccc2c(c1)OCCO2)N(Cc1ccc(F)cc1)Cc1nnc(-c2cccs2)o1,83.4
15,Nc1nnc(Cc2ccc(Cl)cc2)s1,86.3
16,Cc1onc(-c2ccccc2)c1C(=O)N1CCCSC1=Nc1ccccc1,86.6
17,O=C(Nc1ccccc1)N(Cc1cccnc1)Cc1ccco1,84.1
18,COc1ccccc1N1CCN(C(=O)C2CC=CCC2C(=O)O)CC1 (stereo unspecified),86.5
19,CN=C(C)C1=C(O)C(C(=O)OC)C(C)(C)CC1=O (stereo unspecified),95.3
20,O=C(CN1C(=O)CC(c2ccccc2)=Nc2ccccc21)NCc1ccco1,79.4
21,O=C(CP(=O)(c1ccccc1)c1ccccc1)N1CCCCC1,86.9

# Same assay, conditions: H69AR cells, CellTiter-Glo, 72 h; compound alone cytotoxicity; at 10 µM
row,SMILES,viability [%]
1,COC(=O)c1cc(-c2c(C)nn(-c3ccccc3)c2C)n[nH]1,101
2,CCN(CC)CCNC(=O)C1CCN(S(=O)(=O)N2CCCCC2)CC1,94.8
3,COc1ccc(-c2noc(CCC(=O)Nc3nc4ccccc4s3)n2)cc1,88.1
4,Nc1nc(SCCOc2ccccc2)n[nH]1,97
5,COc1cc(OC)cc(-c2nc(N)n[nH]2)c1,103
6,O=c1ccn(Cc2ccccc2Cl)cc1,88.2
7,O=C(NC12CC3CC(CC(C3)C1)C2)N1CCN(C(=O)C2CCCO2)CC1 (stereo unspecified),95.6
8,O=C(C1CC2CCC1C2)N1CCN(Cc2ccc3c(c2)OCO3)CC1 (stereo unspecified),99.2
9,O=C(O)c1cccn2c(=O)c3ccccc3nc12,95.8
10,COc1cc2c(cc1NCc1ccccn1)oc1ccccc12,83.8
11,CCCCCCn1c(CN2CCN(Cc3ccccc3)CC2)nc2c1c(=O)n(C)c(=O)n2C,70.9
12,Cc1cccc2cc(C(c3nnnn3C(C)(C)C)N3CCN(C(=O)c4ccco4)CC3)c(=O)[nH]c12 (stereo unspecified),79.3
13,Cc1ccc(Cn2ccc(NC(=O)c3noc4c3CCCC4)n2)cc1,112
14,CCOC(=O)CC(=O)c1cc(OC)c(OC)c(OC)c1,107
15,CCOc1ccc(C2/C(=C(/O)c3ccccc3)C(=O)C(=O)N2CCCN(C)C)cc1OC (stereo unspecified),100
16,Cn1c(=O)c(=O)n(C)c2cc(S(=O)(=O)N3CCN(c4cccc(C(F)(F)F)c4)CC3)ccc21,93.3
17,CN(c1ccccc1C(=O)N1CCN(c2cccc(Cl)c2)CC1)S(C)(=O)=O,93.8
18,CCCn1nc(CC(=O)O)c2ccccc2c1=O,103
19,COc1cccc(Nc2nc(=O)[nH]nc2C)c1,87.3
20,CCN(CC)CCN1C(=O)C(O)=C(C(=O)c2cccs2)C1c1ccc(C)o1 (stereo unspecified),98.6

row,SMILES,viability [%]
1,Cc1ccc(CCSCC(=O)O)cn1,101
2,Cn1c(=O)c2c(nc(-n3ccnc3)n2C)n(C)c1=O,101
3,COc1ccc(C2C(C#N)=C(N)Oc3cc4c(cc32)OCO4)cc1 (stereo unspecified),32.8
4,CCCc1cc(=O)[nH]c(/N=C(\N)Nc2ccccc2)n1,82.4
5,CCCCCn1c(CN(C)Cc2ccccc2)nc2c1c(=O)n(C)c(=O)n2C,79.8
6,Cc1cccc(OCC(=O)Nc2ccccc2N2CCN(C(=O)C(C)C)CC2)c1C,88.8
7,CCNc1oc(COc2cccc(C)c2)nc1C#N,90.9
8,C=C(C)COc1ccc(-c2n[nH]c(C)c2-c2ccccc2)c(O)c1,21.1
9,C=CCn1c(SCc2cc(=O)n3ccsc3n2)nnc1C1CCCCC1,96.7
10,Cc1nnc(NC2CCCCC2)[nH]c1=O,87.1
11,CCc1cc(-c2[nH]ncc2-c2ccc3c(c2)OCO3)c(O)cc1O,23.3
12,CCn1nnc(NC(=O)c2ccccc2Br)n1,99.9
13,O=S(=O)(c1ccc2c(c1)OCCO2)N(Cc1ccc(F)cc1)Cc1nnc(-c2cccs2)o1,92.1
14,Nc1nnc(Cc2ccc(Cl)cc2)s1,102
15,Cc1onc(-c2ccccc2)c1C(=O)N1CCCSC1=Nc1ccccc1,92.5
16,O=C(Nc1ccccc1)N(Cc1cccnc1)Cc1ccco1,96.8
17,COc1ccccc1N1CCN(C(=O)C2CC=CCC2C(=O)O)CC1 (stereo unspecified),93.1
18,CN=C(C)C1=C(O)C(C(=O)OC)C(C)(C)CC1=O (stereo unspecified),98.5
19,O=C(CN1C(=O)CC(c2ccccc2)=Nc2ccccc21)NCc1ccco1,92.3
20,O=C(CP(=O)(c1ccccc1)c1ccccc1)N1CCCCC1,106
